Experimental data: PubChem BioAssay
Activity calls are given as the source filed them.

Columns and labels:
Albumin (Bos taurus) = Albumin (Bos taurus) (UniProt P02769); assay: bovine serum albumin binders on microarray, profiling panel, artefact control for SMM control protein annotation, biochemical, small-molecule microarray, Alexa647 label, 635/667 nm fluorescence (AID 1118); settings: BSA-A647 binding, fluorescence 635 nm, higher = more signal;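 also: score merges 667 nm emission intensity and signal-to-noise per printed compound spot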
[1] = small-molecule microarray binders of probe aXIP, primary screen, biochemical, NeuroSMM set, 635/667 nm fluorescence (AID 1119); settings: higher = more signal, called active from +8 up or from −8 down;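 also: probe is the protein aXip251-270 applied at 1 µg/mL to compound-printed slides; binding of probe to printed compounds measured as 667 nm fluorescence plus signal to noise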
[2] = small-molecule binders of probe aNOTCH3, primary screen, biochemical, small-molecule microarray, 635/667 nm fluorescence (AID 1120); settings: higher = more signal;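 also: probe is a biotin-tagged antibody raised against NOTCH3 rather than NOTCH3 protein; score merges spot fluorescence near 667 nm with spot signal to noise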
[3] = small-molecule binders of probe aNOTCH2, primary screen, biochemical, small-molecule microarray, 635/667 nm fluorescence (AID 1121); settings: higher = more signal;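 also: score merges feature fluorescence read at 667 nm with its signal to noise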
[4] = target: Carbonic anhydrase 2 (Homo sapiens) (UniProt P00918); assay: CAII small-molecule binders, profiling panel, biochemical, small-molecule microarray, Alexa647-labelled CAII (AID 1122); settings: CAII-A647 binding fluorescence, higher = more signal
[5] = COS7 lysate on small-molecule microarray, probe aHis, 635 nm (AID 1123); settings: COS7 cell lysate, fluorescence, higher = more signal;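 also: z-score combines 667nm fluorescence intensity with signal-to-noise per printed compound spot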
[6] = compound binding in COS7 lysate, probe aLAP1, primary screen, cell lysate, small-molecule microarray (AID 1124); settings: probe aLAP1, fluorescence, higher = more signal;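 also: lysate comes from COS7 cells expressing LAP1 and is applied at 0.3 µg/mL; score merges spot fluorescence near 667 nm with signal-to-noise over triplicate slides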
Sam68 (KHDRBS1) = assay: Sam68 small-molecule binders, primary screen, biochemical, small-molecule microarray, 635 nm fluorescence (AID 1125); settings: small-molecule microarray binding, higher = more signal;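 also: score merges 667 nm channel intensity with signal to noise over triplicate slides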
[7] = test system: Chordin-like protein 2 (CHRDL2); assay: CHRDL2 small-molecule binders, primary screen, biochemical, small-molecule microarray, 635 nm fluorescence (AID 1126); settings: small-molecule microarray binding, fluorescence 635 nm; higher = more signal;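 also: printed compound slides probed with Chrdl2 protein at 4 µg/mL for 1 h at 4 C; score merges 667 nm emission intensity with signal to noise over three replicate slides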
[8] = target: Concanavalin-A (Canavalia ensiformis) (UniProt P02866); assay: ConA small-molecule binders, primary screen, artefact control for SMM control protein annotation, biochemical, small-molecule microarray, Alexa647 label, 635 nm (AID 1127); settings: ConA-A647 binding fluorescence, higher = more signal;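 also: z combines 667 nm emission intensity with signal-to-noise across three replicate slides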
[9] = anti-His antibody binders, primary screen, artefact control for SMM control protein annotation, biochemical, small-molecule microarray, 635 nm fluorescence (AID 1128); settings: anti-His Alexa647 antibody binding, higher = more signal;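 also: score merges feature fluorescence with signal-to-noise for each printed compound spot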
[10] = test system: Human papillomavirus type 1a E7 protein (residues 1-88); assay: HPV1a E7 small-molecule binders, primary screen, biochemical, small-molecule microarray, residues 1-88, 635 nm (AID 1129); settings: small-molecule microarray binding, fluorescence 635 nm; higher = more signal
[11] = target: Focal adhesion kinase 1 (Homo sapiens) (UniProt Q05397); assay: small-molecule microarray binders of FAK, primary screen, biochemical, 635/667 nm fluorescence, BSA, DTT (AID 1130); settings: PTK2 binding, 635 nm fluorescence, higher = more signal;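 also: composite of spot emission at 667 nm and signal to noise over triplicate slides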
[12] = test system: Fibrinogen (Alexa647-labelled); assay: fibrinogen binders on compound microarrays, profiling panel, artefact control for SMM control-protein annotation, biochemical, small-molecule microarray, 635/667 nm fluorescence (AID 1131); settings: fibrinogen-A647 binding fluorescence, higher = more signal;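 also: z-score merges 667 nm fluorescence with per-spot signal-to-noise over triplicate slides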
[13] = target: Follistatin (Homo sapiens) (UniProt P19883); assay: follistatin binders on small-molecule microarrays, primary screen, biochemical, small-molecule microarray, 635/667 nm fluorescence (AID 1132); settings: FST binding, 635 nm fluorescence, higher = more signal
[14] = target: Fibroblast growth factor 2 (Homo sapiens) (UniProt P09038); assay: FGF2 binders on small-molecule microarrays, primary screen, biochemical, small-molecule microarray, 635/667 nm fluorescence (AID 1133); settings: small-molecule microarray binding, FGF2, fluorescence 635/667; higher = more signal
[15] = mitochondrial membrane potential change in A549 cells, profiling panel, cell-based, JC-1 fluorescence, basal, 24 h, 100 nL (AID 1138); settings: higher = more signal;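 also: A549 lung adenocarcinoma cells under basal conditions with no added stimulus; test concentration not given here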
Lefty1 = Lefty1 binders on small-molecule microarrays, primary screen, biochemical, small-molecule microarray, 635/667 nm fluorescence (AID 1139); settings: small-molecule microarray binding, fluorescence 635/667; higher = more signal
[16] = test system: wheat germ agglutinin (Triticum aestivum), Alexa647-labelled; assay: wheat germ agglutinin binders on compound microarrays, profiling panel, artefact control for SMM control-protein annotation, biochemical, small-molecule microarray, 635/667 nm fluorescence (AID 1140); settings: WGA-A647 binding, 635 nm fluorescence, higher = more signal;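 also: score merges 667 nm feature emission with signal to noise over triplicate slides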
[17] = target: Luciferin 4-monooxygenase (Photinus pyralis) (UniProt P08659); assay: firefly luciferase enzyme inhibitors, primary screen, biochemical, luminescence, purified enzyme, 2006 set (AID 1141); settings: SteadyGlo luminescence, 30 min, higher = more signal, called active from +8 up or from −8 down;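 also: cell-free assay with purified firefly luciferase at 100 ng per well in PBS; test concentration not given here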
Chain of Luciferin 4-monooxygenase (Photinus pyralis) (P08659 whole entry, looked up): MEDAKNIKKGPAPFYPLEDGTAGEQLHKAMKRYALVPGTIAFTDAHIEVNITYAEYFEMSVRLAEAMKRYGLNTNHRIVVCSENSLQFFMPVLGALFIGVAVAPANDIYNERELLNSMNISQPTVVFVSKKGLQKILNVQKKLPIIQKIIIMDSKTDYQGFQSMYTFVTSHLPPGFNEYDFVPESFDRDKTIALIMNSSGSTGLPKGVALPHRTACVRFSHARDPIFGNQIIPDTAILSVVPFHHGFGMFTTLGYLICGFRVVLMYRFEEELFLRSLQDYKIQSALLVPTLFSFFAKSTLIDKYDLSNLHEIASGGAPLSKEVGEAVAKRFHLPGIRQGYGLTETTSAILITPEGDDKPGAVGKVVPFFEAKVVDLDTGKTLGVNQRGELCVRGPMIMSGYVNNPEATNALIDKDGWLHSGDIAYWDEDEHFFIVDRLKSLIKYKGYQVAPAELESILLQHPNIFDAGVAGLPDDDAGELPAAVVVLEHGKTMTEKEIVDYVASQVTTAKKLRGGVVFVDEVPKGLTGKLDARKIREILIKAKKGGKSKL

Chain of Fibroblast growth factor 2 (Homo sapiens) (P09038 whole entry, looked up): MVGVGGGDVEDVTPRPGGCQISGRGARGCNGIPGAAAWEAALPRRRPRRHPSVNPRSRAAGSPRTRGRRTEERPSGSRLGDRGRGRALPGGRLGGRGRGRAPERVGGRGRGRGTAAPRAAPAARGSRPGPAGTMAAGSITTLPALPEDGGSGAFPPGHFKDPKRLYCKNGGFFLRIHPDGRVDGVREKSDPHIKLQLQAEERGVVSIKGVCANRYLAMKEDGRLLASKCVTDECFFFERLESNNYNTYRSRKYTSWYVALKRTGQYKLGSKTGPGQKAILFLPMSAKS
Chain of Albumin (Bos taurus) (P02769 whole entry, looked up): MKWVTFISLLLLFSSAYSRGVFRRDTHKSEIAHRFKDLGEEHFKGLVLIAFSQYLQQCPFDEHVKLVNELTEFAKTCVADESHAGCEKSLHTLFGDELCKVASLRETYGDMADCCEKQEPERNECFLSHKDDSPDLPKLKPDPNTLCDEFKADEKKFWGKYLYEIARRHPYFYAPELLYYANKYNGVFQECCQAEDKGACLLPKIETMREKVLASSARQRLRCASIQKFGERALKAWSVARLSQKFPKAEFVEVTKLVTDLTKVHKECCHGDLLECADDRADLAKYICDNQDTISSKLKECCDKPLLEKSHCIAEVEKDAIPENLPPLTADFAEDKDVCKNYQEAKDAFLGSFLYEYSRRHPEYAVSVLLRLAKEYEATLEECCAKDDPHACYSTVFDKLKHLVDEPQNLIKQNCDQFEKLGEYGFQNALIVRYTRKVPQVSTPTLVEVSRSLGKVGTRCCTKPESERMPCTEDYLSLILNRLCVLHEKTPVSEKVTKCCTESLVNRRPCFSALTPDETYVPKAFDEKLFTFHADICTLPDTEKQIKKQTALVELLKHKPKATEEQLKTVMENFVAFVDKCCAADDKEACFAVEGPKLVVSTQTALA
Chain of Concanavalin-A (Canavalia ensiformis) (P02866 whole entry, looked up): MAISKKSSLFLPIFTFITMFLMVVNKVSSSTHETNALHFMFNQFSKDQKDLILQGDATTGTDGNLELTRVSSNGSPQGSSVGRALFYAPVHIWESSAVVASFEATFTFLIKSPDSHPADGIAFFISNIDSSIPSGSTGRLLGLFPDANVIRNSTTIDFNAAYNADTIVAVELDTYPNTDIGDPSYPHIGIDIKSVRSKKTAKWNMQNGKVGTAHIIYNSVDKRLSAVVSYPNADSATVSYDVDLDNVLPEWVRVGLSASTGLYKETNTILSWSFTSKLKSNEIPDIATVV
Chain of Focal adhesion kinase 1 (Homo sapiens) (Q05397 whole entry, looked up): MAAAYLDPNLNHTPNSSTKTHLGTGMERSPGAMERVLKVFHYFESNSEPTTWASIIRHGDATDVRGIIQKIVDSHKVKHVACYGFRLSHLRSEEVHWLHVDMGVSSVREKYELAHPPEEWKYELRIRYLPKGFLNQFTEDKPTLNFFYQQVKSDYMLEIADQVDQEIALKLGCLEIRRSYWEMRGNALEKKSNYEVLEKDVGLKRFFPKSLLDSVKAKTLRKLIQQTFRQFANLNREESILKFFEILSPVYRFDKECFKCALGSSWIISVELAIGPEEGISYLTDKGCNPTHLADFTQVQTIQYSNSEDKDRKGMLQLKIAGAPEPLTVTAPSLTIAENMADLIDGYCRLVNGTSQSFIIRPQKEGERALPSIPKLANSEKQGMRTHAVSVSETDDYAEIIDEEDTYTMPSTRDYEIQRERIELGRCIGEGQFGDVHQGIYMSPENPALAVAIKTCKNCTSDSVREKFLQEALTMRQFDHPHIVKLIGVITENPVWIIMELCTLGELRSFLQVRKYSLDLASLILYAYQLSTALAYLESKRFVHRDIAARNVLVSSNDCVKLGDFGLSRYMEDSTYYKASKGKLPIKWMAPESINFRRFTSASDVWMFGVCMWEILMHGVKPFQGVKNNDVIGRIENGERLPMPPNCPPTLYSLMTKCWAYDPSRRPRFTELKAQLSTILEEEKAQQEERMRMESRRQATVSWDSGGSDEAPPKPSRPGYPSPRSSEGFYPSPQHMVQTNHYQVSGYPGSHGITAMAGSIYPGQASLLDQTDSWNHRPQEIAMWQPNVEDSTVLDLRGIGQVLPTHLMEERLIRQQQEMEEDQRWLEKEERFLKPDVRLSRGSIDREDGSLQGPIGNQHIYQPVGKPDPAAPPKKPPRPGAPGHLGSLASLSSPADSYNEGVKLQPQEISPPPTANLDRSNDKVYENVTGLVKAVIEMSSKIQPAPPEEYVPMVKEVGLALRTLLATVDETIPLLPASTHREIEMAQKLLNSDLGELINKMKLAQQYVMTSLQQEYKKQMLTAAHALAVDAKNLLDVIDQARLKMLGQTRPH
Chain of Follistatin (Homo sapiens) (P19883 whole entry, looked up): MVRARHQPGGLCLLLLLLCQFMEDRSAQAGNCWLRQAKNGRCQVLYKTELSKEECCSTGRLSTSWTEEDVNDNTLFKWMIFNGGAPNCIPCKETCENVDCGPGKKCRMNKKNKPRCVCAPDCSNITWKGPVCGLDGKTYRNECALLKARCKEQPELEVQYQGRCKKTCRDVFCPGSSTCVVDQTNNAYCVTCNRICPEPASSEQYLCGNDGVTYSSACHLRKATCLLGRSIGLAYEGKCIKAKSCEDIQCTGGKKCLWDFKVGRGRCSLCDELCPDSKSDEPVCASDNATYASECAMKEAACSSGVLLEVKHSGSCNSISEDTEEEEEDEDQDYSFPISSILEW

Row | SMILES | composite z-score (Albumin (Bos taurus)) | composite Z-score [1] | composite z-score [2] | composite z-score [3] | composite z-score [4] | composite z-score [5] | composite z-score [6] | composite z-score (Sam68 (KHDRBS1)) | composite z-score [7] | composite z-score [8] | composite z-score [9] | composite z-score [10] | composite z-score [11] | composite z-score [12] | composite z-score [13] | composite z-score [14] | z-score [15] | composite z-score (Lefty1) | composite z-score [16] | z-score [17]
1 | COc1ccc(C(O)C2C=CC3C(=O)N(C)C(=O)C3N2N2CCCCC2)cc1 (stereo not given) | 0.999 | 0.0811 (inactive) | 0.272 | 0.233 | 0.761 | 2.14 | 0.986 | 1.1 | 0.248 | 1.11 | 2.56 | 1.23 | 0.656 | 0.96 | 0.299 | -0.19 | 0.406 | -0.523 | 1.29 | -1.08 (inactive)
2 | CCOC(=O)[C@@H]1[C@@H]2C(=O)N(CC)C(=O)[C@@H]2C[C@@H]1Sc1ccccc1 | 0.663 | -0.889 (inactive) | 0.191 | -0.0297 | 0.36 | 1.84 | 0.68 | 1.25 | -0.235 | 0.563 | 1.62 | 1.2 | 0.592 | 0.462 | 0.329 | 0.0435 | -1.24 | 0.307 | 0.402 | 1.4 (inactive)
3 | COc1cc2c(cc1OC)CN(C(=O)[C@H]1[C@@H]3C(=O)O[C@@H](c4ccccc4)[C@@H](c4ccccc4)N3[C@@H](c3ccc(OCCO)cc3)[C@]13C(=O)Nc1ccc(C#CC4(O)CCCCCC4)cc13)CC2 | 0.822 | -0.195 (inactive) | -0.337 | -0.126 | 0.619 | 1.52 | 0.491 | 1.29 | 0.739 | 1.18 | 1.91 | 1.21 | -0.109 | 0.819 | 1.46 | 1.38 | -1.42 | 1.35 | 1.18 | -1.15 (inactive)
4 | O=C1O[C@@H](c2ccccc2)[C@@H](c2ccccc2)N2[C@@H](c3ccccc3OCCO)[C@]3(C(=O)Nc4ccc(C#CC5=CCCCC5)cc43)[C@@H](C(=O)NC[C@H](O)c3ccccc3)[C@H]12 | 0.402 | -0.584 (inactive) | 0.0522 | -0.124 | 0.211 | 0.363 | 0.182 | 1.28 | 0.478 | 1.04 | 1.08 | 1.13 | 0.0363 | 0.883 | 0.961 | 1.51 | -1.69 | 1.02 | -0.186 | -1.32 (inactive)
5 | COCCCNC(=O)[C@]1(Cc2ccccc2CN=[N+]=[N-])N=C(c2ccc(OCCCO)cc2)O[C@@H]1c1ccccc1 | 0.867 | -0.337 (inactive) | 0.289 | -0.0633 | 0.548 | 1.91 | 0.785 | 0.997 | -0.474 | 1 | 2.83 | 1.19 | 0.306 | 0.985 | 0.547 | -0.0864 | 1.06 | 0.0167 | 0.643 | 0.505 (inactive)
6 | CC(C)(C)OC(=O)CC[C@]1(C(=O)O)N=C(c2ccc(OCCCO)cc2)O[C@H]1c1ccccc1CN=[N+]=[N-] | 0.472 | -0.209 (inactive) | 0.0165 | 0.0264 | 0.917 | 0.811 | 0.383 | 0.0075 | -0.237 | -0.192 | 0.401 | 0.251 | -0.171 | -0.0709 | 0.467 | 0.13 | 0.902 | -0.482 | 0.393 | -2.06 (inactive)
7 | COc1ccccc1CN1C(=O)c2ccccc2[C@@H](C(=O)NC(C)C)[C@@H]1c1ccc(CO)cc1 | -0.374 | -0.0458 (inactive) | 0.338 | 0.103 | 0.535 | 2.32 | 1.03 | 1.33 | 0.565 | 1.16 | 1.73 | 1.15 | 0.476 | 1.01 | 1.33 | 1.32 | 1.43 | 0.456 | 0.112 | -0.586 (inactive)
8 | CC(C)CNC(=O)[C@@H]1c2ccccc2C(=O)N(Cc2cc(F)cc(C(F)(F)F)c2)[C@H]1c1ccc(CO)cc1 | 0.382 | -0.161 (inactive) | 0.0628 | -0.0486 | 0.411 | 1.07 | 0.333 | 0.603 | -0.182 | 0.0535 | 0.437 | 0.538 | 0.0403 | 0.626 | 1.02 | 0.721 | 2.47 | -0.0543 | 0.042 | -1.38 (inactive)
9 | CN1C(=O)C2C=CC(C(O)Cc3ccccc3)N(N(c3ccccc3)c3ccccc3)C2C1=O (stereo not given) | 0.829 | 0.895 (inactive) | 0.116 | -0.0086 | 0.613 | 1.02 | 0.521 | 0.805 | -0.897 | 0.325 | 0.548 | 1.17 | 0.293 | 0.331 | 0.307 | -0.622 | 0.54 | -0.0212 | 0.201 | -0.397 (inactive)
10 | C=CCOC(=O)[C@@H]1[C@H]2C(=O)O[C@H](c3ccccc3)[C@H](c3ccccc3)N2[C@H](c2ccc(OCCOC(=O)[C@H]3C[C@H]4C(=O)N[C@@H](CCCC[N+](C)(C)C)C(=O)N4[C@H]3c3ccc(O)cc3)cc2)[C@@]12C(=O)Nc1ccc(I)cc12 | -0.914 | 4.1 (inactive) | 0.147 | -0.0843 | 0.534 | 2.74 | 0.577 | 1.3 | 1.16 | 1.19 | 2.62 | 1.2 | 0.831 | 0.542 | 1.4 | 1.62 | -1.93 | 1.63 | 0.756 | 0.205 (inactive)
11 | O=C(CS)NCCCCCCNC(=O)[C@H]1C[C@H]2C(=O)N[C@@H](Cc3ccccc3)C(=O)N2[C@H]1c1cccc(OCCO)c1 | -0.428 | 0.131 (inactive) | 0.605 | -0.084 | 0.684 | 2.21 | 0.519 | 1.29 | 1.24 | 0.892 | 2.12 | 1.24 | 0.127 | 0.93 | 1.39 | 1.61 | -0.66 | 1.14 | 0.772 | -1.91 (inactive)
